Our source for the corrected activity, negative = more killing and z-score values is PubChem BioAssay AID1508625 (Wald Lab, School of Medicine, Case Western Reserve …, 2021).

The assay is described as follows: enhancers of NK cell killing of ovarian tumor cells, primary screen, imaging, OVCAR3, primary NK cells, calcein-AM imaging (AID 1508625).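 Note: compound given to NK cells 16 h before adding targets at 1.5 to 1 ratio.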 As to conditions: OVCAR3 lysis by primary NK cells, at 5 µM; z-score: measured here: robust Z-score, single-point normalisation.
As for `CCc1ccc(NS(=O)(=O)c2ccc3[nH]cc(C(=O)N(C)Cc4ccccc4)c(=O)c3c2)cc1`, the corrected activity, negative = more killing is -2.32% and the z-score is -0.569.

As for `O=C(Nc1ccc2c(c1)OCCO2)c1cc2cc3ccc(Cl)cc3nc2o1`, the z-score was -0.854 and the corrected activity, negative = more killing is -3.48%.

For `CC(=O)Nc1ccc(NC(=O)CC2OCC3CCCCN3C2=O)cc1` (centres undefined), the corrected activity, negative = more killing was -5.1% and the z-score is -1.95.

As to `CC(C)(C)C1CCC(=O)C(C2(O)C(=O)Nc3ccc(Br)cc32)C1` (centres undefined), the corrected activity, negative = more killing is -3.34% and the z-score is -0.998.

Take `Cc1c(C(=O)O)oc2ccc(S(=O)(=O)N3CCOCC3)cc12`: the corrected activity, negative = more killing was -2.57% and the z-score is -0.692.

For the compound `O=C(COc1ccccc1F)N1CCc2ccccc2C1`, the corrected activity, negative = more killing is -4.1% and the z-score is -1.68.

Consider `CCC(=O)Nc1ccccc1C(=O)C(=O)Nc1ccccc1`, for which the z-score is -0.557 and the corrected activity, negative = more killing is -1%.

Consider `Cc1ccc(NC(=O)CSc2nnc(N3C(=O)c4ccccc4C3=O)s2)c(C)c1`, for which the z-score is -1.68 and the corrected activity, negative = more killing was -5.41%.

Turning to `CC(=O)N1CCc2[nH]c3ccccc3c2C1`, the z-score is -0.676 and the corrected activity, negative = more killing was -1.79%.

As for `COc1ccccc1C(=O)N1CCN(S(=O)(=O)c2ccc(C)cc2)CC1`, the corrected activity, negative = more killing is -3.03% and the z-score is -1.35.

With `Cc1ccc(NCc2cccnc2)cc1`, the z-score was -0.529 and the corrected activity, negative = more killing is -1.25%.

On to `CCn1cnc2sc(C(=O)Nc3cccc([N+](=O)[O-])c3)c(C)c2c1=O`, for which the z-score is -0.931 and the corrected activity, negative = more killing was -2.56%.

Regarding `COc1ccccc1CNC(=O)CCS(=O)(=O)Cc1ccccc1C`, the z-score was -1.18 and the corrected activity, negative = more killing was -4.37%.

Turning to `CCCCNC(=O)c1cc(Nc2ccc(CC)cc2)nc2ccccc12`, the corrected activity, negative = more killing is -8.29% and the z-score was -2.03.

Turning to `COCCN(CCOC)C(=O)c1cc2c(=O)n3ccccc3nc2s1`, the z-score was -0.502 and the corrected activity, negative = more killing was -1.77%.

Take `COCCNC(=O)c1ccc2snnc2c1`: the corrected activity, negative = more killing was -3.88% and the z-score is -1.16.

As for `Cc1cccn2c(=O)c3cc(C(=O)N4CCCCCC4)sc3nc12`, the z-score was -1.8 and the corrected activity, negative = more killing was -6.34%.
